Only some compounds are listed: those with a hit (about 21% of all), similar ones and a draw of the others.
Shiga toxin inh = blocks Shiga toxin action in Vero cells | AID 2315 | inhibition, % at 38.7 µM | hit rate 9.2% among 290,000 | Vero cells, Shiga toxin protein synthesis inhibition reporter; in the data active means inhibition mostly above about 28%, no sharp cut-off; inactive means mostly below about 43%; further: 0% is about no effect
Sm TGR inh = blocks Schistosoma mansoni thioredoxin glutathione reductase. Q962Y6. purified TGR, DTNB reduction, TNB absorbance 405 nm. Potency, µM (highest dose often 114 µM), without a hit: at the highest dose activity change, negative = inhibition, most hits filed as inhibitors. hit rate 3% among 360,000. AID 485364; further: potency means the concentration at half of the fitted maximal effect; on the % scale 0 is the no-effect control and ±100 the full control effect; nearly all actives have a fitted effect of over 60% in size
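Kinetic colorimetric format: TGR-catalysed, NADPH-driven DTNB reduction monitored via TNB absorbance. Enzyme dispensed at 20 nM; compound exposure 15 min at room temperature before reaction start.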
Pf growth 96h = inhibits malaria parasite growth, 96 h; P. falciparum luciferase reporter growth, 96 h; hit rate 6.9% among 320,000; Potency, µM (top dose mostly 28.7 µM), for the others: at the highest dose activity change, negative = inhibition, most hits filed as inhibitors; further: potency means the concentration at half of the fitted maximal effect; on the % scale 0 is the no-effect control and ±100 the full control effect
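Two parasite generations (96 h, 37 C, 5% CO2) of compound exposure in infected erythrocytes (0.05% parasitemia, 2% hematocrit). Luciferase-reporter P. falciparum; decreased luminescence indicates inhibited growth, aimed at apicoplast-acting delayed death.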
CHX counter = affects cycloheximide protein synthesis inhibition readout, counter-screen. cell reporter, cycloheximide protein synthesis inhibition counterscreen. max response, %. hit rate 12% among 300,000; in the data active means max response mostly above about 13%, no sharp cut-off; inactive means mostly below about 14%; further: read at 38.3 µM for the half of the compounds with a filed dose; 0% is about no effect
NS1 inh = influenza NS1 inhibition; Potency, µM (highest dose often 46.1 µM), for the others: at the top dose activity, positive = more growth; hit rate 0.4% among 270,000; AID 2326; calls by dose curve; further: potency means the concentration at half of the fitted maximal effect; actives are rising curves; nearly all actives have a fitted effect of over 50% in size
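OD600 was taken as the measure of yeast growth restored by compound in an NS1-expressing S. cerevisiae strain. Cells had been washed out of glucose medium and diluted 1:100 into galactose -URA medium, pH 6.0.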
Pf growth 48h = P. falciparum growth inhibition at 48 hours (one generation); hit rate 5.9% among 310,000; AID 504832; P. falciparum luciferase growth in erythrocytes, 48 h; Potency, µM (doses to about 28.7 µM), without a hit: at the highest dose activity change, negative = inhibition, usual class: inhibitors; further: potency means the concentration at half of the fitted maximal effect; on the % scale 0 is the no-effect control and ±100 the full control effect
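Luciferase-expressing parasites in RBCs, 2% Hct / 0.1% parasitemia final; RPMI 1640 + 0.5% Albumax; 37 C, 5% CO2, one generation; luminescence read-out, lower signal = inhibition.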
Active calls of the source: *; ? = inconclusive; . = no result shown; [ ] = dose if it differs, or a comment. Unless noted, the call rests on the fitted dose curve; in most records, active means well fitted curve in the direction sought with a large enough effect; inconclusive means small, poorly fitted or top-dose-only effect, or another doubt; inactive means no such curve, though single readings can be large; an effect the other way counts as inactive or inconclusive.

SMILES	Shiga toxin inh	Sm TGR inh	Pf growth 96h	CHX counter	NS1 inh	Pf growth 48h
CCOC(=O)C(NS(=O)(=O)c1ccccc1)(C(F)(F)F)P(=O)(OC(C)C)OC(C)C (stereo not given)	-10.6	35.5µM*	-23.5%	1.6	10.1%	.
COc1ccc(Br)cc1CNC(=O)c1nn(-c2ccc(C)cc2)c(=O)c2c1c1ccccc1n2C	.	2.3%	.	.	.	.
COc1ccccc1NC(=O)C(C)N1CCN(C/C=C/c2ccccc2)CC1 (stereo not given)	-26.1	-6.0%	17.3%	0.2	-15.0%	13.1µM*
O=C(COC(=O)c1ccc(O)cc1O)Nc1cc(-c2ccccc2)nn1-c1ccccc1	.	-5.8%	4.65µM*	.	.	11.7µM*
Cc1cccc(/C=C(\C#N)C(=O)Nc2ccccn2)c1	-5.4	7.6%	-0.7%	0.0	-2.9%	13.0%
N#C/C(=C\c1cccc(Cl)c1)C(=O)c1ccccc1	-2.9	50.1µM*	0.0%	-2.0	8.9%	4.6%
COc1ccc(/C=C(/NC(=O)c2cccs2)C(=O)NC(C)(C)C)cc1OC	.	1.1%	9.28µM*	-2.7	-8.0%	11.1%
OC1CCCN(Cc2nc(Cc3ccccc3Cl)no2)C1 (stereo not given)	27.8	65.4%	10.4µM*	17.2*	2.5%	40.4%
CCN(Cc1ccc(OC)c(F)c1)C(=O)c1cc2ccccc2o1	8.9	-12.0%	-16.9%	17.7*	-32.8%	-9.9%
CN(CCO)c1cnccn1	-3.2	4.5%	9.6%	-4.8	-0.6%	-1.1%
Cc1ccc(-c2nnn(CC(=O)O)n2)cc1	2.2	-8.7%	-10.3%	-3.3	-9.9%	6.3%
Cn1cc(S(=O)(=O)N2CCOCC2)cc1C(=O)Nc1cccc(C#N)c1	.	2.4%	.	.	.	.
Cc1cc(C(=O)Nc2ccccc2C(=O)O)ccc1NC(=O)COc1ccccc1Cl	-27.0	-22.5%	?	-3.1	-3.6%	0.3%
COc1ccc(/C=C/C(=O)OCC(=O)Nc2ccc3c(c2)OCO3)cc1	.	-3.5%	12.7%	.	.	2.2%
COc1ccc(N(CC(=O)Nc2ccc3c(c2)OCO3)S(=O)(=O)c2ccc(F)cc2)cc1	11.4	3.2%	-14.9%	9.6	11.4%	0.0%
O=c1[nH]cc(N(CCO)CCO)c(=O)[nH]1	-9.8	-4.7%	24.1%	-2.7	-0.6%	-8.9%
COc1ccc([C@@H]2[C@@H]3C(=O)N(C(C)(C)C)C(=O)[C@@H]3[C@]3(Cc4ccccc4)C(=O)N(c4cccc(F)c4)C(=O)N23)cc1	.	-3.5%	9.28µM*	.	.	?
O=C(COc1ccccc1O)Nc1ccccc1Cl	92.6*	0.0%	0.0%	70.6*	-31.3%	74.6%
O=C(Nc1ccc(Cl)cc1)N1CCC(c2ccccc2)C1 (stereo not given)	116.3*	0.6%	-18.0%	41.8*	.	306.1%
O=C(CN(c1cccc(Cl)c1)S(=O)(=O)c1ccc(Cl)cc1)NCc1ccccn1	-30.1	-7.5%	?	-1.7	-12.6%	?
CCc1cc2c(cc3c(=O)n(CCCC(=O)NCc4ccccc4Cl)nc(CC)n32)s1	.	2.7%	.	.	.	.
CCOc1ccc(C2C(C#N)=C(N)Oc3cc(C)n(Cc4ccco4)c(=O)c32)cc1OC (stereo not given)	2.8	?	.	-1.8	-11.8%	?
COc1ccccc1N1CCN(C(=O)c2ccc(NS(=O)(=O)c3ccc(C)cc3)cc2)CC1	-5.0	27.7%	17.7%	0.6	0.6%	?
O=C(Nc1ccccn1)C12CC3CC(CC(C3)C1)C2	11.4	20.0%	.	6.2	-15.0%	13.1µM*
CC(OC(=O)c1nc(Cl)ccc1Cl)C(=O)c1ccccc1 (stereo not given)	.	-2.8%	2.5%	.	.	-3.0%
SMILES	Shiga toxin inh	Sm TGR inh	Pf growth 96h	CHX counter	NS1 inh	Pf growth 48h
S=C(c1cn(CCOc2cccc3ccccc23)c2ccccc12)N1CCCC1	-8.8	0.0%	?	-4.5	17.7%	13.1µM*
CCN(CC)c1ccc(NC(=S)NC(=O)c2ccco2)cc1	60.6*	11.2µM*	37.1%	37.8*	0.1%	?
Cc1ccc(-n2nc(C)c3c(C(=O)NCCc4ccccc4)cc(C)nc32)cc1	.	9.0%	.	.	.	.
N/C(=N\OCc1ccccc1)c1nonc1N	98.8*	16.6%	?	54.7*	.	226.8%
Cc1nc(N)ncc1Sc1ccccc1	-13.1	-8.1%	-3.4%	-0.6	-3.8%	-0.8%
O=C(CCN1CCCCC1)c1ccc2c(c1)OCO2	-8.6	0.282µM*	-38.7%	20.3	-10.7%	6.0%
COc1ccc(C2(CNS(=O)(=O)c3ccc(C)cc3)CCOCC2)cc1	-8.4	-3.9%	27.8%	-2.4	-6.0%	5.9%
COc1ccc(/C=C2\CCCC(C(=O)C(F)(F)F)=C2O)cc1OC	76.2	31.6µM*	?	19.5*	.	0.0%
Cn1c(=O)[nH]c(=O)c2c1nc(N1CCCCC1)n2CC(O)COc1ccc([N+](=O)[O-])cc1 (stereo not given)	45.3	8.4%	9.28µM*	-1.6	1.1%	-12.2%
O=C(Nc1ccc(N2CCCC2)cc1)c1ccccc1F	43.5*	?	-17.6%	42.6*	?	-52.4%
COc1ccc(NC(=O)c2ccco2)cc1NC(=O)COc1ccc(Cl)c(C)c1	.	-1.8%	.	.	.	.
CCOC(=O)C1CCN(Cc2nnc(-c3ccccc3C)o2)CC1	-1.1	13.7%	11.8%	2.2	-3.9%	-4.8%
COc1ccc2nc(N(Cc3cccnc3)C(=O)CCc3ccccc3)sc2c1	.	12.1%	.	.	.	.
CCCCC(CC)C(=O)Nc1cc(C(=O)NCCC)ccc1N1CCC2(CC1)CC(c1ccccc1)=NO2 (stereo not given)	10.4	9.0%	1.47µM*	-2.5	?	-37.6%
Cc1cc(Cn2nnnc2-c2ccncc2)cc(C)c1O	-12.6	2.51µM*	?	-2.5	3.3%	8.5%
CCOc1ccc(C(=O)NCC(=O)Nc2ncccc2C)cc1OCC	.	-4.3%	54.7%	.	.	17.0%
O=C(CNC(=O)c1ccccc1)OC(C(=O)c1ccccc1)c1ccccc1 (stereo not given)	-16.8	-3.2%	?	-9.3	-33.1%	2.9%
Cn1c(O)c(C(c2ccccn2)c2c(O)n(C)c(=S)n(C)c2=O)c(=O)n(C)c1=S	29.2	22.4µM*	8.1%	-2.4	2.3%	5.9%
CC1CC(=O)C2=C(C1)OC(N)=C(C#N)C2c1coc2ccccc2c1=O (stereo not given)	10.1	-6.9%	-17.6%	5.4	2.0%	2.8%

Screening results (PubChem)
